GCN5L2 inh: blocks human GCN5L2 histone acetyltransferase; Q92830; GCN5L2 HAT assay, ThioGlo1 CoA-SH fluorescence; Potency, µM (series often up to 58.9 µM), inactives show top-dose activity change, negative = inhibition, most hits filed as inhibitors; actives 0.21% (n = 390,000); AID 504327
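Fluorescence readout, Ex340nm/Em540nm: ThioGlo1 (50uM final) reacts with free CoA thiol released as 20nM GCN5L2 acetylates H3(1-25) peptide (75uM) using acetyl-CoA (70uM). Compound and enzyme sat 15 min beforehand; 20 min room-temperature reaction.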
TrxR1 substrate: rat thioredoxin reductase 1 substrate activity | O89049 | AID 588456 | purified TrxR1 substrate turnover, NADPH consumption readout | actives 0.01% (n = 390,000) | Potency, µM (doses to about 114 µM), without a hit: at the top dose activity change, negative = substrate turnover; note: nearly all actives have a fitted effect of over 50% in size
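Rat TrxR1, dispensed at 90 nM, was prereduced with 400 uM NADPH (final) for 5 min at ~22 deg C, then incubated with compound 15 min before 400 uM selenite. A first-read NADPH fluorescence drop versus no-compound background flagged substrates.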
Sfp inh: blocks B. subtilis Sfp PPTase activity | Q9F4F7 | Potency, µM, for inactives: largest response in the series, negative = inhibition, most hits filed as inhibitors | Biochemical Sfp PPTase activity, qHTS | actives 3.5% (n = 310,000);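 note: the enzyme is Sfp with the accession as filed and its product quenches rhodamine fluorescence; 0% = enzyme reaction without inhibitor and -100% = no enzyme wells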
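After 15 min at room temperature with compound, 15 nM Sfp received 5 uM rhodamine-CoA plus 12.5 uM BHQ-2-ybbR (50 mM Hepes pH 7.6, 10 mM MgCl2). Rate came from the fluorescence difference over 30 min, ex 525/em 598 nm.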
VDR inh: inhibitors of human vitamin D receptor. VDR-SRC2-3 peptide fluorescence polarization, 2 h. Potency, µM, inactives show max response, negative = inhibition, most hits filed as inhibitors. actives 0.93% (n = 400,000). AID 504847
Target sequence (P11473 whole entry, looked up): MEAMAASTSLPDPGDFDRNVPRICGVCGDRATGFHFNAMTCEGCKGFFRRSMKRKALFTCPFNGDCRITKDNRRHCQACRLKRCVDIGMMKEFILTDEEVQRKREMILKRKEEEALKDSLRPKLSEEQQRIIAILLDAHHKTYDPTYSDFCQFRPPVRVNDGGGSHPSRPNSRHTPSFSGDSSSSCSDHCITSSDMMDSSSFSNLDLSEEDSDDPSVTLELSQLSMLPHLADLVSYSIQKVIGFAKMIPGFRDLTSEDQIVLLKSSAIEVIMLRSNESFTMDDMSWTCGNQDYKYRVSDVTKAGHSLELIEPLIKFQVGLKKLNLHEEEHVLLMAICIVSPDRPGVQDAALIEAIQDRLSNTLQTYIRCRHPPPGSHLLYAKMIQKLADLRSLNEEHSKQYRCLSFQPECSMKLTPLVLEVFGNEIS
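Inhibition of the VDR/SRC2-3 peptide interaction is quantified by fluorescence polarization. Compounds (23 nl, pintool) incubate with the reagents for 2 hours at ambient room temperature.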
rTrxR1 inhibitor: inhibitors of rat thioredoxin reductase 1; actives 1% (n = 390,000); Potency, µM (highest dose often 114 µM), for inactives: at the highest dose activity change, negative = inhibition, most hits filed as inhibitors; recombinant rTrxR1, NADPH fluorescence consumption, selenite substrate; O89049; AID 588453; note: nearly all actives have a fitted effect of over 65% in size
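Rat TrxR1 (90 nM in the dispensed reagent) was pre-reduced with 400 uM NADPH for 5 min at room temperature, then incubated with compound for 15 min. After 400 uM selenite was added, NADPH fluorescence (Ex 340/Em 450 nm) was followed for 8 min.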
GLS inh: inhibitors of human glutaminase (GLS); Potency, µM (series often up to 45.5 µM), for inactives: at the highest dose activity change, negative = inhibition, hits mostly inhibitors; GLS enzymatic activity, qHTS titration; actives 0.21% (n = 410,000)
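Enzyme dispensed in phosphate buffer (45 mM, pH 8.2, 0.02% Tween-20), compounds pinned in, then 1 mM L-glutamine solution and the glutamate oxidase–HRP–Amplex Red mix added; fluorescence read immediately and again after 30 min at room temperature.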
The depositor's hits bear a star; i = inactive; ? = inconclusive; . = no result shown; [ ] = another dose, or the depositor's remark. Hits are enriched below; roughly 3.8% of the tested compounds scored in any of these assays. Calls come from the whole dose curve; as a rule, active = well fitted curve in the direction sought with a large enough effect; inconclusive = small, poorly fitted or top-dose-only effect, or another doubt; inactive = no such curve, though single readings can be large; an effect the other way counts as inactive or inconclusive. Unless noted, % is set by controls: 0 for no effect and ±100 for the full control effect; potency is the fitted concentration of half-maximal effect.

SMILES	GCN5L2 inh	TrxR1 substrate	Sfp inh	VDR inh	rTrxR1 inhibitor	GLS inh
CCN(CC)S(=O)(=O)c1cccc(NC(=O)CN(C)Cc2cccc(OC)c2)c1	-0.4%	3.4%	89.1µM*	-0.4%	16.1%	9.3%
C[C@@H]1CN([C@H](C)CO)S(=O)(=O)c2ccc(C#Cc3cccc(F)c3)cc2O[C@@H]1CN(C)C(=O)CN1CCOCC1	.	.	.	.	.	-10.8%
CC(C)(C(N)=O)N1CCN(c2ncc(C(F)(F)F)cc2Cl)CC1	0.0%	3.4%	16.4%	-7.3%	7.1%	0.1%
O=C(/C=C/c1cccs1)c1ccc(NC(=O)c2cccc(Br)c2)cc1	4.1%	-9.5%	-8.0%	-6.0%	-10.4%	1.8%
CCCCCCCCCCCCCCCC(=O)NC(C)C(=O)O (configuration not stated)	.	.	11.7%	-4.9%	.	.
CN(C1CCCCC1)S(=O)(=O)c1ccc(SCC(N)=O)nc1	.	.	.	.	.	-0.9%
Cc1ccc(C(=O)CNc2cccc([N+](=O)[O-])c2)cc1	-3.1%	7.1%[57.1 µM]	5.4%	-11.3%	6.9%	15.0%
O=c1[nH]c(SCc2cccc([N+](=O)[O-])c2)nc2[nH]ncc12	1.1%	5.4%	16.6%	3.6%	20.4%	2.5%
C=CCOc1ccc(C(c2c(O)nc(SC)[nH]c2=O)c2c(O)nc(SC)[nH]c2=O)cc1	.	7.6%	.	22.4µM*	7.94µM*	25.3%
O=C(c1cnc2ccc(Cl)cc2c1Cl)N1CCOCC1	-0.3%	1.5%	-0.1%	-10.3%	19.6%	1.6%
Cc1ccccc1CNC(=O)Nc1cccs1	11.1%	1.0%	20µM*	5.0%	2.1%	19.5%
CCC(c1ccc(O)c(O)c1)C(CC)c1ccc(O)c(O)c1 (configuration not stated)	.	4.8%	.	4.9%	7.94µM*	?
COc1ccc(-c2nc(CS(=O)CC(=O)NCCC3=CCCCC3)c(C)o2)cc1 (configuration not stated)	-4.0%	-3.2%[57.1 µM]	?	-16.6%	15.8µM*	-4.4%
Cn1c(CC(=O)Nc2ccccc2F)nnc1SCC(=O)Nc1nccs1	2.6%	6.7%	-3.1%	1.7%	23.6%	-14.9%
CC(=O)N1CCN(C(=S)c2cccc([N+](=O)[O-])c2)CC1	-3.0%	-3.0%	-14.6%	-15.4%	-2.5%	5.3%
Cc1nc(CSc2ccc(Cl)cc2)cc(N2CC(C)OC(C)C2)n1 (configuration not stated)	-6.2%	2.1%	0.4%	4.1%	14.3%	1.1%
O=c1c2c3c(sc2n(CCN2CCCCC2)c(=O)n1Cc1ccco1)CCCCC3	-3.0%	-1.5%	-2.4%	-11.2%	?	1.8%
Cc1cc(C)cc(N2C(=O)c3nccnc3C2=O)c1	2.8%	-2.5%	8.8%	-19.1%	6.2%	-2.9%
O=C(c1ccco1)N1CCN(C(=O)c2ccc(-c3ccc([N+](=O)[O-])cc3)o2)CC1	?	-12.4%	.	-26.6%	7.08µM*	-2.9%
COc1ccc(C2CC(=O)N3C(=C2C#N)SCC3(O)c2ccccc2)cc1 (configuration not stated)	-9.4%	-2.0%	50.1µM*	15.3%	10.5%	17.1%
COc1ccc(OC)c(C2CC(=O)N3CN(c4cccc(Cl)c4C)CSC3=C2C#N)c1 (configuration not stated)	25.1µM*	8.5%[57.1 µM]	3.55µM*	31.6µM*	?	4.1%
O=C(Nc1nnc2n1CCS2)c1ccccc1	3.3%	-1.0%[57.1 µM]	.	15.3%	13.6%[57.1 µM]	-25.5%
Cc1ccc(S(=O)(=O)c2nc(C(C)(C)C)oc2N2CCOCC2)cc1	0.1%	11.3%[57.1 µM]	28.2µM*	?	0.562µM*	13.6%
N#Cc1c(NC(=O)C2CC(c3ccccc3O)=NO2)sc2c1CCC2 (configuration not stated)	-6.4%	-15.6%	25.1µM*	7.3%	-18.9%	18.9%
CC1CCN(C(=S)Nc2ccc(F)cc2)CC1	-4.5%	-0.1%	-0.3%	-18.3%	7.0%	21.0%
SMILES	GCN5L2 inh	TrxR1 substrate	Sfp inh	VDR inh	rTrxR1 inhibitor	GLS inh
CC(C)c1ccc2c(c1)CCC1C(C)(CN)CCCC21C (configuration not stated)	8.3%	3.8%	11.2µM*	4.3%	9.1%	1.4%
COc1cc(/C=N/NC(=O)c2cccc([N+](=O)[O-])c2)ccc1OCc1ccccc1	-1.5%	-10.4%	21.3%	5.6%	-7.8%	-1.8%
CCOc1cc(CNCCc2ccc(S(N)(=O)=O)cc2)cc(Cl)c1OCc1ccccc1	2.2%	5.4%	3.55µM*	10.9%	13.4%	-7.0%
CCOC(=O)c1c(C)[nH]c(C(=O)COC(=O)C(C)Oc2ccc(Cl)cc2Cl)c1C (configuration not stated)	-6.3%	-14.7%	?	-1.7%	-7.4%	4.8%
CN1CCN(C(=O)/C(=C/c2cccnc2)NC(=O)c2cccc(Br)c2)CC1	-2.0%	10.9%[0.0914 µM]	15.4%	-16.5%	10.6%[0.0914 µM]	-7.2%
CCOC(=O)c1csc(N/N=C2\CCCc3ccccc32)n1	-3.7%	-42.3%	79.4µM*	1.6%	-4.6%[57.1 µM]	2.1%
Cn1c(=O)c(C(=O)CCl)c(N)n(CC2CC2)c1=O	-2.9%	-6.5%[57.1 µM]	-3.6%	-0.5%	14.1µM*	-3.2%
CCCCCCCCCCC/C=C\C(C)(C)/C=C\CCCC(=O)O	7.94µM*	-10.8%[57.1 µM]	4.8%	-2.9%	?	.
COc1ccc(Cn2nnnc2C(c2cc3ccc(OC)cc3[nH]c2=O)N2CCC(C)CC2)cc1 (configuration not stated)	-6.9%	3.2%	39.8µM*	-2.8%	?	-9.7%
CCCc1cc(=O)n2[nH]c(NCc3ccc(OC)c(OC)c3)nc2n1	-1.2%	7.9%	14.5%	-16.6%	15.5%	0.4%
COc1ccccc1O	0.0%	2.8%	1.5%	-7.1%	-1.9%	14.9%
N#Cc1c(-c2ccc(F)cc2)cc(-c2ccccc2)nc1SCC(=O)NCC(=O)O	?	2.4%	2.24µM*	?	-4.5%	-7.2%
COc1ccc(OC)c(C2CC(=O)N3CN(c4ccc(C)c(Cl)c4)CSC3=C2C#N)c1 (configuration not stated)	14.1µM*	4.6%[57.1 µM]	7.08µM*	15.8µM*	?	9.7%
COc1ccc(-c2nn(-c3ccc(F)cc3)c3c2cnc2cc4c(cc23)OCO4)cc1	1.4%	9.5%[57.1 µM]	.	12.6%	19.8%[57.1 µM]	6.3%
CC1=CC(=Nc2c(C)n(C)n(-c3ccccc3)c2=O)C=CC1=O	-7.9%	.	8.91µM*	.	.	.
Cc1ccc(C)c2[nH]c(=O)c(C(c3nnnn3Cc3ccco3)N3CCc4ccccc4C3)cc12 (configuration not stated)	-1.7%	-2.7%[11.4 µM]	20µM*	18.5%	3.7%[11.4 µM]	16.1%
COc1cc(/C=C/C(=O)Nc2cc(S(=O)(=O)N3CCOCC3)ccc2N2CCCC2)cc(OC)c1OC	2.0%	-6.7%	28.2µM*	?	-1.6%	3.3%
CCCCn1cnc2c(=S)nc(N)[nH]c21	-3.4%	-5.3%	14.1µM*	4.7%	-20.2%	?
COc1cc(C(=S)N2CCOCC2)ccc1OC(=O)/C=C/c1ccco1	-14.5%	-7.2%	56.2µM*	-15.5%	-4.6%	2.9%
COc1ccccc1C(=O)Nc1ccc(-c2nc3cc(C)cc(C)c3o2)cc1	0.4%	13.6%	.	89.1µM*	2.6%	-0.7%
Cc1cc(=O)oc2c(CN3CCOCC3)c(O)ccc12	.	i	.	-17.1%	56.2µM*	24.5%
O=[N+]([O-])c1cc(F)c2cccnc2c1O	-5.8%	-15.2%	?	-21.9%	44.7µM*	-0.2%

Source: PubChem (National Center for Advancing Translational Sciences (NCATS))
